PubChem BioAssay (Tox21)
Results filed as inconclusive are left out. Entries that show only a call come without a potency. Active and inactive are the calls of the source. The call rests on the fitted dose curve; in most records, active means well fitted cell-killing curve with a large enough effect in the repeat runs; inconclusive means weak or mixed curves, or effect the other way; inactive means flat fitted curve, though single readings scatter.

Assay: cAMP Responsive Elements (CRE) small molecule antagonists, cell-based qHTS assay: qHTS cell viability counter screen (AID 2060913); further: nearly all actives have a fitted effect of over 40% in size
Conditions: CRE-bla HEK293T viability, CellTiter-Glo luminescence, 5 h; series mostly up to 92.4 µM
In short: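 Steps: cells plated and held 18 hrs at 37 C/5% CO2; compounds and NKH477 (0.25 uM final) added; 3 hrs incubation; reporter substrate read; CellTiter-Glo added to measure cytotoxicity by luminescence.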

Structure (SMILES)	Potency
CC(=O)CC(=O)Nc1ccccc1	inactive
CC(=O)Oc1ccc(C(c2ccc(OC(C)=O)cc2)c2ccccn2)cc1	inactive
Cc1nc(-c2ccc3c(c2)CCN(CCC2CCC(NC(=O)/C=C/c4ccc(F)cc4)CC2)CC3)no1 (stereo not given)	inactive
OCCOc1ccc(OCCO)cc1	inactive
C=C1C[C@]23C[C@@]1(O)CC[C@H]2[C@@]12C=C[C@H](O)[C@@](C)(C(=O)O1)[C@H]2[C@@H]3C(=O)O	inactive
O=C(O)CC(C(=O)O)C(CC(=O)O)C(=O)O (stereo not given)	inactive
CC1=C(C(=O)O)N2C(=O)[C@@H](NC(=O)[C@H](N)C3=CCC=CC3)[C@H]2SC1	inactive
CCCCC(CC)CNC(=O)CC(C)OC(=O)CCC(=O)O (stereo not given)	inactive
CCCCCOC(=O)CCC	inactive
CC(C)OC(=O)c1cc(C(=O)OC(C)C)cc([N+](=O)[O-])c1	inactive
CCOc1cc([N+](=O)[O-])c(OCC)cc1N1CCOCC1	inactive
c1cc(CCCc2ccncc2)ccn1	inactive
C[N+]1(CC2COC(c3ccccc3)(C3CCCCC3)O2)CCCCC1 (stereo not given)	inactive
COC(C)(C)CC(C)=O	inactive
COc1cc(C)nc(-n2nc(C)cc2OC)n1	inactive
O=S(=O)(O)c1ccc(O)cc1	inactive
CC(=O)Nc1ccc(OCC(O)CNC(C)C)cc1 (stereo not given)	inactive
CN(C)CCCNCCCN	inactive
CCCCC(CC)C(=O)OCCOCCOCCOCCOC(=O)C(CC)CCCC (stereo not given)	inactive
O=C(Oc1ccccc1)Oc1ccccc1	inactive

Structure (SMILES)	Potency
N#C[C@@H]1CC(F)(F)CN1C(=O)CNC1CC2CCC(C1)N2c1ncccn1 (stereo not given in full)	inactive
CC(=O)Oc1ccc(C2(c3ccc(OC(C)=O)cc3)Oc3ccccc3NC2=O)cc1	inactive
COC(=O)c1c(Cl)c(Cl)c(C(=O)OC)c(Cl)c1Cl	inactive
CCCCCCCOC(=O)CCC	inactive
CCCCOCCOC(=O)c1cccnc1	inactive
COc1cc2[nH]c(=O)[nH]c(=O)c2cc1OC	inactive
CC(C)(C)C1CCC(=O)CC1	inactive
Clc1ccccc1C(c1ccccc1)(c1ccccc1)n1ccnc1	inactive
O=C(OCC(COC(=O)c1cccnc1)(COC(=O)c1cccnc1)COC(=O)c1cccnc1)c1cccnc1	inactive
COc1ccc2cc3[n+](cc2c1OC)CCc1cc2c(cc1-3)OCO2	inactive
CSCC[C@H](NC(=O)[C@H](Cc1c[nH]c2ccccc12)NC(=O)CCNC(=O)OC(C)(C)C)C(=O)N[C@@H](CC(=O)O)C(=O)N[C@@H](Cc1ccccc1)C(N)=O	inactive
CCCCCCCCS(=O)(=O)O	inactive
O=C(c1ccccc1)c1ccc(O)c(O)c1O	inactive
CC(C)(C)c1ccc(C(=O)CCCN2CCC(OC(c3ccccc3)c3ccccc3)CC2)cc1	inactive
Nc1c2c(nc3ccccc13)CCCC2O (stereo not given)	inactive
C=COCCOCCOC=C	inactive
Oc1cc(O)c2c(c1)O[C@H](c1ccc(O)c(O)c1)[C@H](O)C2	inactive
CCOc1ccc(OCC)c(Cl)c1	inactive
O=C1CC[C@@H](C(=O)O)N1	inactive
CCC(C)(C)C1CCC(O)CC1 (stereo not given)	inactive
